IL-1B inflam inh: inflammasome signaling inhibition, IL-1 beta readout. THP-1 LPS/ATP IL-1B secretion, AlphaLISA, 16 h; active compounds read low. activity change, % at 57.5 µM. hit rate 4.7% among 360,000; in the data active means activity change below about -50%; inconclusive means mostly about -30% to -49%
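THP-1 cells pretreated 1 hr with compounds (up to 57.5 uM final), then stimulated with LPS (250 ng/mL final) plus ATP (1.25 mM final); secreted IL-1B measured by AlphaLISA after 16 hr, decreased signal indicating inhibition.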
HT1080-NT tox: kills 2HG-producing HT-1080-NT fibrosarcoma cells; HT-1080-NT fibrosarcoma viability, CellTiter-Glo ATP luminescence, 48 h; Potency, µM (doses to about 46.1 µM), usual class: cytotoxic; hit rate 1.6% among 360,000; AID 686970;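 further: NT is the 2HG producing partner of a matched IDH1 knockdown line; nearly all actives have a fitted effect of over 55% in size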
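Luminescent CellTiter-Glo readout after 48 hours of compound exposure at 37 degrees C defined viability of HT-1080-NT cells. Activity was normalized to DMSO wells and cell-free media wells; concentration-response curves were fitted and assigned curve classes.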
HT1080 IDH1KD tx: HT-1080 IDH1 knockdown cell toxicity (counter line) | HT-1080 IDH1 knockdown viability, ATP luminescence, 48 h | Potency, µM (doses to about 46.1 µM), usual class: cytotoxic | hit rate 2% among 360,000
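Luminescent ATP read-out (CellTiter-Glo, 10 min at room temperature) after 48 h compound exposure at 37 °C gave viability of IDH1-knockdown HT-1080 cells. Activity was normalised to DMSO and cell-free wells, then fitted as concentration-response curves.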
TDP1 cell CPT: DT40-hTDP1 cell growth loss with CPT | chicken DT40 Tdp1-/-;hTDP1 cells + 20 nM CPT, ATP luminescence, 48 h | Potency, µM (doses to about 46.2 µM), hits mostly inhibitors | hit rate 12% among 420,000; further: nearly all actives have a fitted effect of over 55% in size
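Cell growth measured by CellTiter-Glo luminescence after a minimum 48 h, 37 C compound exposure with 20 nM CPT in Tdp1-knockout DT40 cells stably expressing hTDP1, seeded 400/well; qHTS titration format.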
DT40 TDP1 no CPT: qHTS for Inhibitors of human tyrosyl-DNA phosphodiesterase 1 (TDP1): qHTS in cells in absence of CPT | DT40 Tdp1-/- hTDP1 cells, no CPT, ATP luminescence, 48 h | Potency, µM (top dose mostly 46.2 µM), most hits filed as inhibitors | hit rate 15% among 420,000; further: nearly all actives have a fitted effect of over 55% in size
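No-CPT arm: Tdp1-/-;hTDP1 DT40 cells (400/well) plus compounds, incubated ≥48 hr at 37 °C. Readout CellTiter-Glo luminescence.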
Hits are given with their value; n = inactive; u = inconclusive; x = not tested or not shown; [ ] = remark or other dose. Compounds with a hit are over-represented: about 19% of the library has one in this group of screens. Unless noted, the call rests on the fitted dose curve; in most records, active means well fitted curve in the direction sought with a large enough effect; inconclusive means small, poorly fitted or top-dose-only effect, or another doubt; inactive means no such curve, though single readings can be large; an effect the other way counts as inactive or inconclusive.

SMILES | IL-1B inflam inh | HT1080-NT tox | HT1080 IDH1KD tx | TDP1 cell CPT | DT40 TDP1 no CPT
COc1ccc(C(=O)NNC(=O)c2cccc(F)c2)cc1 | n | n | n | n | n
CC1CCN(C(=O)COC(=O)c2cccc(S(=O)(=O)N(C)c3ccccc3)c2)CC1 | n | n | n | u | u
CCCC(=O)NC(Nc1cc(C(F)(F)F)ccc1Cl)C(Cl)(Cl)Cl (configuration not stated) | n | u | u | 18µM | 18µM
CN(Cc1ccccc1)C(=O)COC(=O)c1ccccc1NS(=O)(=O)c1cccc(N)c1 | n | n | n | u | u
CCC1CCc2sc(C(=O)NCc3ccccn3)cc2C1 (configuration not stated) | n | n | u | 14.6µM | 10.3µM
O=C(/C=C/c1ccc(Cl)cc1)N(c1ccccn1)C1CCCCC1 | -57 | n | n | u | 21µM
COc1ccc(C)cc1C(=O)CCC(=O)N1CCN(c2ccccc2F)CC1 | n | n | n | u | n
COc1cc(NC(=S)N(C)CCC#N)c(OC)cc1Cl | x | n | n | n | n
O=C(CCSc1ccc(Cl)cc1)c1cccs1 | -106.4 | u | u | 1.84µM | 2.31µM
CCOc1ccccc1NC(=O)CN1C(=O)COc2ccccc21 | n | n | n | n | n
Cc1ccc2nc(N(CCN3CCOCC3)C(=O)CCS(=O)(=O)c3ccccc3)sc2c1 | u | n | n | 12µM | 12µM
O=C(O)c1cc(O)c2c(c1)[C@H]([C@H]1c3cc(C(=O)O)cc(O)c3C(=O)c3c(O[C@@H]4O[C@H](CO)[C@@H](O)[C@H](O)[C@H]4O)cccc31)c1cccc(OC3O[C@H](CO)[C@@H](O)[C@H](O)[C@H]3O)c1C2=O (some centres not stated) | n | n | u | 15µM | 15µM
Cc1ccc(CNC(=O)C(=O)NCC(c2cccnc2)N2CCN(c3ccccc3F)CC2)cc1 (configuration not stated) | x | x | x | 13µM | 5.8µM
Nc1nc(N)c2cc(S(=O)(=O)c3cccc(C(F)(F)F)c3)ccc2n1 | n | 13µM | 10.3µM | 3.66µM | 0.92µM
Cn1c(=O)c2c(nc(NCc3ccccc3)n2CCCc2ccccc2)n(C)c1=O | n | n | n | 9.2µM | 5.2µM
CNc1ccc(Br)cc(C(=O)/C=C/c2cc(OC)ccc2OC)c1=O | -99.4 | u | u | 20.6µM | 10.3µM
Cc1ccc(C(=O)COC(=O)C(C)N2C(=O)C3C4C=CC(C4)C3C2=O)cc1 (configuration not stated) | n | n | n | n | n
COc1cc(/C=N/NC(=O)c2ccc(-n3cccc3)cc2)ccc1O | -69 | n | n | u | u
CCn1nnnc1NCc1ccc(OCc2ccc(F)cc2Cl)c(OC)c1 | -58 | n | n | u | u
O=C(O)C1CCN(Cc2cccnc2)CC1 | n | n | n | n | n
O=C(O)C(=Cc1ccnc2ccccc12)C(=O)O | n | n | n | n | n
COc1ccc(C(=O)NCCn2cc(SCC(=O)Nc3ccc4c(c3)OCCO4)c3ccccc32)cc1OC | x | x | x | 14.6µM | 20.6µM
COc1cccc(CCNC(=O)c2cnc3sc(N4CCCC4)nn3c2=O)c1 | x | x | x | 14.6µM | 16.4µM
O=C(CCC(=O)N/N=C/c1ccccc1O)NCc1ccccc1 | n | n | n | u | u
[O-][n+]1cccc2c(Br)cc(Br)c(O)c21 | -62.3 | n | n | u | u
SMILES | IL-1B inflam inh | HT1080-NT tox | HT1080 IDH1KD tx | TDP1 cell CPT | DT40 TDP1 no CPT
COc1ccc(NC(=O)N2CC3(CCN(C(=O)c4cnccn4)CC3)C2)cc1 | x | x | x | n | n
O=C(NCCOCCNC(=O)OCc1ccccc1)OCc1ccccc1 | n | n | n | n | n
O=C1CN(C(=O)c2ccccc2Cl)c2ccccc2N1 | n | n | n | n | u
COc1cc2c(cc1OC)C(c1ccc(Cl)cc1)=NCC2 | u | n | n | 16µM | 8.2µM
CCCN(CCC)CC(O)Cn1cc(/C=C/C(=O)c2ccc(OCC)cc2)c2ccccc21 (configuration not stated) | x | x | x | 5.8µM | 5.2µM
CCOc1ccc(Nc2nc(N)nc(CCl)n2)cc1 | -96 | 0.82µM | u | 2.1µM | 5.8µM
CNC(=O)C[C@H]1C(=O)N(c2ccccc2)C[C@@H]1CSC | n | n | n | n | n
CCOC(=O)c1c(C)[nH]c2cc(Br)c(OC)cc12 | n | n | n | n | n
COc1ccccc1CNC(=O)Nc1nc(C(N)Cc2ccc(Cl)cc2)cs1 (configuration not stated) | n | 14.6µM | 20.6µM | u | u
CC1=C(C(=O)N(C(C)C)C(C)C)CC(CC(=O)NC2CC2)C(=O)N1Cc1ccccc1 (configuration not stated) | n | n | n | n | n
CCOc1ccc(Cn2c(CNS(=O)(=O)c3ccc(Cl)s3)nc3cccnc32)cc1 | x | x | x | 18µM | u
CCc1ccc(/C=C2/SC(=S)N(CCC(=O)Nc3cccc(C(=O)O)c3)C2=O)cc1 | n | n | n | n | n
O=C(Nc1ccccc1C(F)(F)F)C1CCCC1 | n | n | n | n | n
COc1ccc(NS(=O)(=O)c2ccc(C)c(C(=O)N3CCN(Cc4cc(OC)ccc4OC)CC3)c2)cc1 | n | n | n | 20.6µM | 23.1µM
COc1cccc(OC)c1C(=O)Nc1cccc(-c2cn3ccsc3n2)c1 | x | x | x | n | u
O=C(CCc1c[nH]c2ccccc12)N1CCC(n2c(C3CCCO3)nc3cc(C(F)(F)F)ccc32)CC1 (configuration not stated) | x | x | x | n[9.04 µM] | n
CC(C)CN1CCC(=O)N([C@H](CSc2ccc(Br)cc2)Cc2ccccc2)CC1 | -53.3 | n | n | 14.6µM | 18.4µM
COc1ccc(Cn2c(CNC(=O)Cc3cccc([N+](=O)[O-])c3)nc3cccnc32)cc1 | x | x | x | n | u
Cc1cc2nc(CN(C)Cc3c(C(=O)N(C)C)nc4ccc(Cl)cn34)[nH]c2cc1C | n | n | n | u | u
CCOc1ccc(-c2cc(-c3nc(-c4cc(OC)c(OC)c(OC)c4)no3)[nH]n2)cc1 | x | x | x | 9.2µM | 9.2µM
COC(=O)C1=C(NC(=O)c2ccccc2[N+](=O)[O-])CCS1 | n | n | n | n | n
O=C(CN(Cc1ccccc1Cl)C(=O)c1csnn1)NCCc1ccccc1 | n | n | n | n | n
Fc1ccc(CCN2CCN=C2Nc2ccccc2)cc1 | n | n | n | n | n
COc1ccc(CN2C(=O)C(C)Nc3ncnc(N4CCN(c5ccccn5)CC4)c32)cc1 (configuration not stated) | n | u | n | u | 23µM
CC(C)(C)N1C(=O)[C@H]2[C@@H](c3ccc(Br)cc3)N3C(=O)N(c4cccc(Br)c4)C(=O)[C@@]3(Cc3ccccc3)[C@H]2C1=O | n | n | n | u | 8.2µM
Cn1c(=O)c2cc(NC(=O)NCCc3cccs3)ccc2n1Cc1ccccc1 | n | n | n | u | n
OCCSc1nc(-c2ccccc2)nc2ccc(F)cc12 | n | n | n | u | u
